# Test results as given in the supplement of paper PMC8047044.
# Structures can show the parent of a compound that is named as a salt.
# Assays:
# Neuro-2a [1] = assay: neurite formation score, plate-normalized to DMSO control mean 5.04 (score (0-8 scale)); higher = more or longer neurites; settings: 1 µM
# Procedure: (§1)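 Neuro-2a mouse neuroblastoma cells in PLL-coated 96-well plates were pre-treated for 1 h in DMEM(+) with each kinase inhibitor at 1 µM, then switched to serum-free DMEM(-) with inhibitor to induce neurite outgrowth and fixed about 2-3 h later. Three blinded observers scored neurite formation from 0 (no neurites) to 8 (long neurites on almost all cells).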
# Neuro-2a [2] = assay: as above; settings: 0.1 µM
# Procedure: as §1, with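 “at 0.1” for “at 1”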
smiles,measurement,setting,value
CN1CCN(CCOc2cc(OC3CCOCC3)c3c(Nc4c(Cl)ccc5c4OCO5)ncnc3c2)CC1 [Saracatinib (AZD0530)],neurite formation score,Neuro-2a [1],4.91
same,neurite formation score,Neuro-2a [2],3.38
Cc1ccc(Nc2nccc(N(C)c3ccc4c(C)n(C)nc4c3)n2)cc1S(N)(=O)=O,neurite formation score,Neuro-2a [1],3.91
same,neurite formation score,Neuro-2a [2],3.71
COc1cc2ncnc(Nc3ccc(O)cc3)c2cc1OC,neurite formation score,Neuro-2a [1],5.02
same,neurite formation score,Neuro-2a [2],4.25
CN1C/C=C/CCOc2cccc(c2)-c2ccnc(n2)Nc2cccc(c2)C1,neurite formation score,Neuro-2a [1],2.8
same,neurite formation score,Neuro-2a [2],4.42
Cc1cnc(Nc2ccc(N3CCN(C)CC3)cc2)nc1Nc1cccc(S(=O)(=O)NC(C)(C)C)c1,neurite formation score,Neuro-2a [1],2.36
same,neurite formation score,Neuro-2a [2],2.58
Nc1nc(NCCNc2ncc(-n3ccnc3)c(-c3ccc(Cl)cc3Cl)n2)ccc1[N+](=O)[O-],neurite formation score,Neuro-2a [1],5.29
same,neurite formation score,Neuro-2a [2],4.92
O=C(c1ccc(Nc2nccc(-c3cc4ccccc4s3)n2)cc1)N1CCC(N2CCCC2)CC1 [IKK-16 (IKK Inhibitor VII)],neurite formation score,Neuro-2a [1],4.54
same,neurite formation score,Neuro-2a [2],3.75
NC(=O)Nc1sc(-c2ccc(F)cc2)cc1C(N)=O,neurite formation score,Neuro-2a [1],4.36
same,neurite formation score,Neuro-2a [2],4.58
O=C(Nc1cccc(Cl)c1)Nc1ncc(CCNc2ncnc3ccsc23)s1 [SNS-314 Mesylate],neurite formation score,Neuro-2a [1],4.69
same,neurite formation score,Neuro-2a [2],4.58
O=C(O)[C@]1(Cc2cccc(Nc3nccs3)n2)CC[C@@H](Oc2cccc(Cl)c2F)CC1,neurite formation score,Neuro-2a [1],3.69
same,neurite formation score,Neuro-2a [2],3.92
CCN(CC)CCCC(C)Nc1ccnc2cc(Cl)ccc12 (centres undefined) [Chloroquine diphosphate],neurite formation score,Neuro-2a [1],4.96
same,neurite formation score,Neuro-2a [2],4.58
CN(C)C/C=C/C(=O)Nc1cc2c(Nc3ccc(F)c(Cl)c3)ncnc2cc1O[C@H]1CCOC1 [Afatinib dimaleate],neurite formation score,Neuro-2a [1],4.91
same,neurite formation score,Neuro-2a [2],4.38
